# From PubChem BioAssay (NCATS)
# Inconclusive results are not listed. A call without a number means that no potency is given here. Values without a mark were called inactive. Activity calls are given as the source filed them. Unless noted, calls come from the whole dose curve; as a rule, active = well fitted curve in the direction sought with a large enough effect; inconclusive = small, poorly fitted or top-dose-only effect, or another doubt; inactive = no such curve, though single readings can be large; an effect the other way counts as inactive or inconclusive.
# Key:
# [1] = target: Aldehyde dehydrogenase, mitochondrial (Homo sapiens) (UniProt P05091); assay: qHTS for Inhibitors of the Aldehyde Dehydrogenase Family (ALDH2) Validation screens (AID 2061302; active = well fitted inhibition curve with a large enough effect; title and protocol of this record describe different tests)
# [2] = BET inhibitor-based combinations targeting novel dependencies in MECOM-rearranged (r) AML: SET-2 cell line (AID 2202231); conditions: SET-2 AML cells viability, CellTiter-Glo luminescence, 48 h; viability: active compounds read low, concentration not given here; note: nearly all actives have a fitted effect of over 35% in size; note: potency is the fitted concentration of half-maximal effect
# Method in brief: (§1)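 A 48 hr incubation preceded viability reading by CellTiter-Glo, with 15 min room-temperature development. Dose series had 11 points; normalization used DMSO and empty wells; AUC was computed and mean-centered per line as Z-AUC.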
# [3] = BET inhibitor-based combinations targeting novel dependencies in MECOM-rearranged (r) AML: OCI-AML3 cell line (AID 2202232); conditions: Potency: OCI-AML3 viability; note: nearly all actives have a fitted effect of over 35% in size; note: potency is the fitted concentration of half-maximal effect
# Method in brief: as §1
# [4] = BET inhibitor-based combinations targeting novel dependencies in MECOM-rearranged (r) AML: MV-4-11 cell line (AID 2202233); note: nearly all actives have a fitted effect of over 45% in size; note: potency is the fitted concentration of half-maximal effect
# Method in brief: (§2)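 Each compound is tested in an 11-point concentration series against 500 seeded cells/well for 48 hr. The luminescent viability signal is normalized to DMSO and blank wells, then reduced to AUC and a cell-line-centred Z-AUC.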
# [5] = BET inhibitor-based combinations targeting novel dependencies in MECOM-rearranged (r) AML: HNT-34 cell line (AID 2202234); note: nearly all actives have a fitted effect of over 35% in size; note: potency is the fitted concentration of half-maximal effect
# Method in brief: as §2
# [6] = BET inhibitor-based combinations targeting novel dependencies in MECOM-rearranged (r) AML: UCSD-AML1 cell line (AID 2202235); note: nearly all actives have a fitted effect of over 40% in size; note: potency is the fitted concentration of half-maximal effect
# Method in brief: as §2
# [7] = BET inhibitor-based combinations targeting novel dependencies in MECOM-rearranged (r) AML: AML-191 cell line (AID 2202236; note: nearly all actives have a fitted effect of over 35% in size; note: potency is the fitted concentration of half-maximal effect)
# Method in brief: as §1
# [8] = qHTS for Inhibitors of the Aldehyde Dehydrogenase Family (ALDH1A2, ALDH1A3, ALDH2, ALDH3A1) (AID 2061307); note: nearly all actives have a fitted effect of over 50% in size; for potency: test system not described further here; potency is the fitted concentration of half-maximal effect
# [9] = target: Aldehyde dehydrogenase, mitochondrial (Homo sapiens) (UniProt P05091); assay: qHTS for Inhibitors of the Aldehyde Dehydrogenase Family (ALDH2) Confirmatory screens (AID 2061303; active = well fitted inhibition curve with a large enough effect; title and protocol of this record describe different tests; note: nearly all actives have a fitted effect of over 45% in size; note: potency is the fitted concentration of half-maximal effect)
# [10] = target: Retinaldehyde dehydrogenase 3 (Homo sapiens) (UniProt P47895); assay: qHTS for Inhibitors of the Aldehyde Dehydrogenase Family (ALDH1A3) Confirmatory screens (AID 2061311); note: nearly all actives have a fitted effect of over 60% in size; note: potency is the fitted concentration of half-maximal effect
# [11] = target: Retinal dehydrogenase 2 (Homo sapiens) (UniProt O94788); assay: qHTS for Inhibitors of the Aldehyde Dehydrogenase Family (ALDH1A2) Confirmation screens (AID 2061314); note: nearly all actives have a fitted effect of over 65% in size; note: potency is the fitted concentration of half-maximal effect
# [12] = target: Aldehyde dehydrogenase 1A1 (Homo sapiens) (UniProt P00352); assay: qHTS for Inhibitors of the Aldehyde Dehydrogenase Family (ALDH1A1) Confirmatory screens (AID 2061316); note: nearly all actives have a fitted effect of over 65% in size; note: potency is the fitted concentration of half-maximal effect
# [13] = target: Aldehyde dehydrogenase, mitochondrial (Homo sapiens) (UniProt P05091); assay: qHTS for Inhibitors of the Aldehyde Dehydrogenase Family (ALDH2) Primary screen (AID 2061308); note: nearly all actives have a fitted effect of over 55% in size; note: potency is the fitted concentration of half-maximal effect
# [14] = target: Retinaldehyde dehydrogenase 3 (Homo sapiens) (UniProt P47895); assay: qHTS for Inhibitors of the Aldehyde Dehydrogenase Family (ALDH1A3) Primary screen (AID 2061315)
# [15] = target: Retinaldehyde dehydrogenase 3 (Homo sapiens) (UniProt P47895); assay: qHTS for Inhibitors of the Aldehyde Dehydrogenase Family (ALDH1A3) Validation screen (AID 2061312); note: nearly all actives have a fitted effect of over 45% in size
# [16] = BET inhibitor-based combinations targeting novel dependencies in MECOM-rearranged (r) AML: AML-194 cell line (AID 2202237; note: nearly all actives have a fitted effect of over 40% in size; note: potency is the fitted concentration of half-maximal effect)
# Method in brief: as §1
structure (smiles),measurement,setting,value
CC[C@@]1(O)C(=O)OCc2c1cc1n(c2=O)Cc2cc3ccccc3nc2-1,Potency,[1],inactive
same,Potency,[2],0.0132 µM (active)
same,Potency,[3],0.0132 µM (active)
same,Potency,[4],0.0074 µM (active)
same,Potency,[5],0.0053 µM (active)
same,Potency,[6],0.0105 µM (active)
same,Potency,[7],0.0209 µM (active)
Oc1ccc(C2=CCNCC2)cc1O,Potency,[8],inactive
CC(=O)N(C)CC#CCN1CCC(O)CC1,Potency,[8],inactive
Cc1ccc(S(=O)(=O)N[C@@H](CCCCN)C(=O)CCl)cc1,Potency,[9],inactive
same,Potency,[8],inactive
same,Potency,[10],inactive
same,Potency,[11],12.7 µM (active)
CCCn1c(C)c(C(=O)c2ccc3ccccc3c2)c2ccccc21,Potency,[8],inactive
same,Potency,[10],inactive
same,Potency,[11],inactive
same,Potency,[12],inactive
NC(N)=Nc1ccc2[nH]c3c(c2c1)C[C@@]1(O)C2Cc4ccc(O)c5c4[C@@]1(CCN2CC1CC1)[C@H]3O5,Potency,[8],inactive
CN(Cc1ccccc1)C[C@H]1CN2CC[C@H]1C[C@@H]2CNC(=O)c1ccc(C(F)(F)F)cc1,Potency,[9],inactive
CCc1nn2c(=O)cc(C3=CCNCC3)nc2s1,Potency,[8],inactive
CCOc1ccc(CCNC(=O)c2cc3ccncc3n2Cc2cccc(C)n2)cc1OCC,Potency,[8],inactive
same,Potency,[13],inactive
same,Potency,[14],inactive
same,Potency,[12],inactive
C[C@@H]1Cc2c(Cl)cc(C(=O)N[C@@H](Cc3ccccc3)C(=O)O)c(O)c2C(=O)O1,Potency,[9],inactive
same,Potency,[8],inactive
same,Potency,[13],inactive
same,Potency,[11],inactive
same,Potency,[14],inactive
CCOc1ccc(CCNC(=O)c2cc3ncccc3n2Cc2cccc(C)n2)cc1OCC,Potency,[9],inactive
same,Potency,[8],inactive
same,Potency,[13],inactive
same,Potency,[11],inactive
same,Potency,[14],inactive
CN1C(=O)CCS(=O)(=O)C1c1ccc(Cl)cc1 (centres undefined),Potency,[1],inactive
same,Potency,[15],inactive
same,viability,[2],123%
same,Potency,[3],inactive
same,Potency,[4],inactive
same,Potency,[7],inactive
O=[N+]([O-])/C=C/c1ccc2c(c1)OCO2,Potency,[8],5.01 µM (active)
same,Potency,[10],15.8 µM (active)
same,Potency,[15],inactive
same,Potency,[11],35.5 µM (active)
same,Potency,[12],3.57 µM (active)
C=C(C)[C@H]1Cc2c(ccc3c2O[C@@H]2COc4cc(OC)c(OC)cc4[C@@H]2C3=O)O1,Potency,[1],inactive
same,Potency,[2],1.18 µM (active)
same,Potency,[3],0.332 µM (active)
same,Potency,[4],0.417 µM (active)
same,Potency,[5],0.833 µM (active)
same,Potency,[6],0.934 µM (active)
same,Potency,[16],0.934 µM (active)
CC(=O)c1cccc(N=[N+]=[N-])c1,Potency,[8],inactive
CCOc1ccc(CCNC(=O)c2cc3cccnc3n2Cc2cccc(C)n2)cc1OCC,Potency,[9],inactive
same,Potency,[13],inactive
same,"activity change, negative = inhibition",[10],-11.9% [at 0.022 µM]
same,Potency,[14],inactive
O=C(CNC12CC3CC(CC(C3)C1)C2)c1ccc(Cl)cc1,Potency,[8],inactive
CN1CCN(c2cnc3c(O)ccc(C(=O)O)c3c2)CC1,Potency,[9],inactive
same,Potency,[8],inactive
same,Potency,[13],inactive
same,Potency,[10],12.7 µM (active)
same,Potency,[14],inactive
Cc1cc(C)c(OP(=O)(OCc2c(-c3ccccc3)no[n+]2[O-])Oc2c(C)cc(C)cc2C)c(C)c1,Potency,[8],12.6 µM (active)
same,Potency,[14],inactive
same,Potency,[12],2.01 µM (active)
CC(=O)c1ccc(N=[N+]=[N-])cc1,Potency,[8],8.96 µM (active)
CO[C@@H]1C[C@H](O[C@H]2CC[C@]3(C)C4CC[C@]5(C)[C@@H](C6=CC(=O)OC6)[C@@H](OC(C)=O)C[C@]5(O)C4CC[C@@H]3C2)OC(C)[C@H]1O (some centres undefined),Potency,[8],inactive
N#Cc1nc(-c2cccc3ccccc23)oc1NCc1ccccc1,Potency,[8],2.52 µM (active)
same,Potency,[14],inactive
same,Potency,[12],7.12 µM (active)
CCC1(c2ccc(N)cc2)CCC(=O)NC1=O (centres undefined),Potency,[1],inactive
same,Potency,[15],inactive
same,viability,[2],114%
same,Potency,[4],inactive
same,Potency,[5],inactive
same,Potency,[6],inactive
same,Potency,[7],inactive
same,Potency,[16],inactive
Cc1ncc(CNC(=O)N(CCCl)N=O)c(N)n1,Potency,[9],inactive
same,Potency,[8],inactive
same,Potency,[10],inactive
same,Potency,[12],inactive
NCC1(CC(=O)O)CCCCC1,Potency,[1],inactive
same,Potency,[15],inactive
same,outcome,[4],inactive
same,Potency,[6],inactive
Cc1cccc(C)c1OP(=O)(OCc1c(-c2ccccc2)no[n+]1[O-])Oc1c(C)cccc1C,Potency,[9],1.12 µM (active)
same,Potency,[8],5.04 µM (active)
same,Potency,[10],12.7 µM (active)
same,Potency,[11],12.7 µM (active)
same,Potency,[14],inactive
N#Cc1c(-c2ccc([N+](=O)[O-])o2)no[n+]1[O-],Potency,[9],2.82 µM (active)
same,Potency,[8],10.1 µM (active)
same,Potency,[13],3.16 µM (active)
same,Potency,[10],7.94 µM (active)
same,Potency,[11],15.8 µM (active)
same,Potency,[12],2.25 µM (active)
O=c1[nH]c(CN2CCNCC2)nc2ccccc12,Potency,[8],inactive
N[C@@]1(c2ccccc2Cl)CCC=CC1=O,Potency,[8],inactive
COc1cc(O)c2c(c1)CCC[C@@H](O)[C@H](O)C(=O)/C=C\C[C@H](C)OC2=O,Potency,[9],inactive
same,Potency,[13],inactive
same,Potency,[10],inactive
same,Potency,[11],inactive
same,Potency,[14],inactive
N#Cc1c(-c2cccc(-c3no[n+]([O-])c3C#N)c2)no[n+]1[O-],Potency,[9],1.27 µM (active)
same,Potency,[13],0.282 µM (active)
same,Potency,[11],1.27 µM (active)
same,Potency,[14],inactive
same,Potency,[12],12.7 µM (active)
CC(=O)OCC1=C(C(=O)O)N2C(=O)C(NC(=O)CCCC(N)C(=O)O)C2SC1 (centres undefined),Potency,[9],inactive
same,Potency,[10],inactive
N#C/C(=C\c1ccc(O)c(O)c1)C(N)=S,Potency,[9],8.96 µM (active)
same,Potency,[8],3.18 µM (active)
same,Potency,[10],1.01 µM (active)
same,Potency,[11],5.65 µM (active)
same,Potency,[12],1.42 µM (active)
CCOc1ccc(CCNC(=O)c2cc3cnccc3n2Cc2cccc(C)n2)cc1OCC,Potency,[9],inactive
same,Potency,[13],inactive
same,Potency,[14],inactive
same,Potency,[12],inactive
N#Cc1c(-c2cc(F)cc(-c3no[n+]([O-])c3C#N)c2)no[n+]1[O-],Potency,[9],0.357 µM (active)
same,Potency,[11],1.59 µM (active)
same,Potency,[12],11.3 µM (active)
